Experimental findings from PubChem BioAssay (Tox21) are described below.

SMILES strings stand for the structures. The source made the active and inactive calls. Where a call stands in place of a potency, no number is given. Calls follow the shape of the dose curve; as a rule, active = well fitted curve in the direction sought with a large enough effect in the repeat runs; inconclusive = weak or mixed curves; inactive = flat fitted curve, though single readings scatter.

The assay is described as follows: qHTS assay to test for compound auto fluorescence at 590 nm (red) in HEK293 cells (AID 720679). The conditions noted are these: red autofluorescence 540/590 nm; series mostly up to 91.3 µM. In short, it runs like this:
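Plates of HEK293 cells (10% dialyzed FBS) are treated with 23 nL compound or DMSO vehicle after a 4-5 hr attachment period, incubated overnight at 37C, and read for red fluorescence at 540/590nm.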
Turning to `CCCCCCC(C)O` (stereo not given), the Potency result is “inactive”.

For the compound `C1COCCN1`, the Potency entry is “inactive”.

Take `CCCCCC1C(=O)CCC1CC(=O)OC` (stereo not given): the Potency result is “inactive”.

Regarding `O=Cc1ccccc1C=O`, the Potency result is “inactive”.

Regarding `OCCNCCO`, the Potency result was “inactive”.

For `CN(C)CCCN1c2ccccc2Sc2ccc(Cl)cc21`, the Potency entry was “inactive”.

`OC[C@H]1O[C@@H]2O[C@H]3[C@H](O)[C@@H](O)[C@@H](O[C@H]4[C@H](O)[C@@H](O)[C@@H](O[C@H]5[C@H](O)[C@@H](O)[C@@H](O[C@H]6[C@H](O)[C@@H](O)[C@@H](O[C@H]7[C@H](O)[C@@H](O)[C@@H](O[C@H]1[C@H](O)[C@H]2O)O[C@@H]7CO)O[C@@H]6CO)O[C@@H]5CO)O[C@@H]4CO)O[C@@H]3CO`: the Potency entry is “inactive”.

As for `Nc1ccc2c(c1)C(=O)c1ccccc1C2=O`, the Potency entry was “inactive”.

Turning to `O=C(O)CCCCCCCCCCCC(=O)O`, the Potency entry is “inactive”.

Regarding `O=C(O)COCCN1CCN(C(c2ccccc2)c2ccc(Cl)cc2)CC1` (stereo not given), the Potency result was “inactive”.

Regarding `COc1ccc(-c2coc3cc(O)cc(O)c3c2=O)cc1`, the Potency result was “inactive”.

For `CC(=O)Oc1c(C)c(C)c2c(c1C)CC[C@@](C)(CCC[C@H](C)CCC[C@H](C)CCCC(C)C)O2`, the Potency result was “inactive”.

With `C=C[C@@]1(C)CC(=O)[C@]2(O)[C@@]3(C)[C@@H](O)CCC(C)(C)[C@@H]3[C@H](O)[C@H](OC(C)=O)[C@@]2(C)O1`, the Potency result is “inactive”.

Turning to `C1CN(SSN2CCOCC2)CCO1`, the Potency result is “inactive”.

With `CCC(=O)O[C@H]1[C@H](O[C@@H]2[C@@H](C)[C@H](O[C@H]3C[C@@](C)(OC)[C@@H](O)[C@H](C)O3)[C@@H](C)C(=O)O[C@H](CC)[C@@](C)(O)[C@H](O)[C@@H](C)C(=O)[C@H](C)C[C@@]2(C)O)O[C@H](C)C[C@@H]1N(C)C`, the Potency result is “inactive”.
